# Screening data: PubChem, several laboratories
# SENP7 block: blocks the human protease SENP7; Q9BQF6; inhibition, % at 5 µM; recombinant SENP7, Z-RLRGG-aminoluciferin luminescence, 40 min; 330,000 tested, 1.5% active; AID 434973;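 active = inhibition above about 50% at the single test dose, limit read from the data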;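 note: plate controls were DMSO with enzyme for no effect and no enzyme buffer wells for full effect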
# Target sequence (Q9BQF6 706-1050 limits assumed): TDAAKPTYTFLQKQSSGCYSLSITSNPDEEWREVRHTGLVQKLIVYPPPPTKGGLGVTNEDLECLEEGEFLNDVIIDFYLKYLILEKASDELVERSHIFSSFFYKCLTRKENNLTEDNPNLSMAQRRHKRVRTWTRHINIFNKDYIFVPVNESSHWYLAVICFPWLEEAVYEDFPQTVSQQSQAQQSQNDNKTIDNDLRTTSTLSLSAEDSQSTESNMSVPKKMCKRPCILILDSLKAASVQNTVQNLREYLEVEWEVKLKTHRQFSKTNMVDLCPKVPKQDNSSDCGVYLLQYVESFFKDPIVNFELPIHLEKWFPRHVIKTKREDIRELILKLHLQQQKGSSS
# Platelet DG rel: modulates dense granule release in human platelets. human platelet-rich plasma, SFLLRN dense granule ATP release, luminescence. inhibition, %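 (compounds screened at 7.5 µM in platelet-rich plasma)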. AID 1663. 300,000 tested, 0.22% active;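 active = mean replicate score, as percent of positive control, at or above 50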
# HSP90 inh: HSP90 refolding inhibition in rabbit reticulocyte lysate. inhibition, % at 5.6 µM. AID 1789. 290,000 tested, 0.91% active. luciferase refolding luminescence, 3 h;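 active = inhibition above the screen-wide mean plus 3 SD, computed separately per campaign, cut at about 16% in these data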;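 note: 0% = DMSO wells and 100% = 60 µM geldanamycin wells; inhibitors lower the luminescence because luciferase stays unfolded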
# SENP6 block: SENP6 protease inhibition; Recombinant SENP6 catalytic domain, aminoluciferin luminescence; inhibition, % at 10 µM; 330,000 tested, 1.8% active; AID 2599;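 active = inhibition above about 50% at the single tested dose, limit read from the data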;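 note: plate controls were DMSO wells with enzyme for no effect and DMSO wells lacking enzyme for full effect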
# SENP8 block-1: inhibitors of human SENP8 protease; inhibition, % at 20 µM; recombinant SENP8, Nedd8 substrate fluorescence; AID 602440; 360,000 tested, 0.64% active; Q96LD8; in the data active = inhibition mostly above about 40%, no sharp cut-off; inactive = mostly below about 27%
# Target sequence (Q96LD8 whole entry, looked up): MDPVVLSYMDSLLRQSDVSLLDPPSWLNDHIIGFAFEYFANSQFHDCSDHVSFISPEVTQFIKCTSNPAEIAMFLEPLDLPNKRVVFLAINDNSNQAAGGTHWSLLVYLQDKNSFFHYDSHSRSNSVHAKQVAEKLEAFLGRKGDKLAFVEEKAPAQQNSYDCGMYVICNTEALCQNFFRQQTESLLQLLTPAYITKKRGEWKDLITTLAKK
# SENP8 block-2: blocks the human protease SENP8; Q96LD8; inhibition, % at 10 µM; purified SENP8, Z-RLRGG-aminoluciferin cleavage, luminescence; 330,000 tested, 1.2% active; AID 2540; in the data active = inhibition above about 50%
# SENP8 confirm: human SENP8 inhibition, confirmed | shares compounds with SENP7 block | Recombinant SENP8, Z-RLRGG-aminoluciferin luminescence, 60 min | inhibition, % at 12.5 µM | 6,200 tested, 40% active | AID 488912;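 active = mean inhibition across replicates above about 50%, limit read from the data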
# SENP6 confirm: human SENP6 inhibition, confirmed. recombinant SENP6, Z-RLRGG-aminoluciferin luminescence. 6,200 tested, 58% active. inhibition, % at 12.5 µM. shares compounds with SENP7 block
# SENP7 confirm: human SENP7 inhibition, confirmed | AID 488917 | inhibition, % at 12.5 µM | 6,200 tested, 69% active | recombinant SENP7, Z-RLRGG-aminoluciferin luminescence, 40 min | shares compounds with SENP7 block
# Casp3 select: selectivity test for SENP inhibitors: human caspase-3 inhibition; purified caspase-3, Z-DEVD-aminoluciferin luminescence, 60 min; 6,200 tested, 60% active; shares compounds with SENP7 block; inhibition, % at 12.5 µM;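 active = mean inhibition above about 50%, limit read from the data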;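 note: plate controls were enzyme with DMSO for no effect and wells without caspase-3 for full effect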
# Luc interf: luminescence interference (SENP counter-screen); inhibition, % at 12.5 µM; 6,200 tested, 39% active; Pre-incubated SENP8/Z-RLRGG-aminoluciferin, luciferase luminescence interference; shares compounds with SENP7 block;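 active = mean inhibition above about 50% when retested at one dose, limit read from the data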;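 note: plate controls were DMSO wells with completed reaction for no effect and substrate without enzyme for full effect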
# * marks the source's active call; other numbers are inactive results; · = no result shown. Compounds with a hit are over-represented: about 2.8% of the library has one in this group of screens.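 Rule for the calls, unless noted: active = mean inhibition above about 50% in the one-dose retest (limit read from the data); inactive = the rest.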
SMILES,SENP7 block,Platelet DG rel,HSP90 inh,SENP6 block,SENP8 block-1,SENP8 block-2,SENP8 confirm,SENP6 confirm,SENP7 confirm,Casp3 select,Luc interf
Cc1ccc(C(=O)Nc2nc3ccc(S(C)(=O)=O)cc3s2)s1,47,8,-1,68*,-202,51*,5,53*,43,62*,23
CN(C)c1ccc(C=c2c3ccccc3n3c2cc(-c2ccccc2)[n+]3C)cc1,·,·,·,·,-92,·,·,·,·,·,·
CN(C(=O)c1cccc(NC(=O)Cc2cccc(NC(=O)C3CCN(C(=O)C4CCCCC4)CC3)c2)c1)C1CCC1,·,·,·,·,0,·,·,·,·,·,·
CCOC(=O)c1cnc(SCC(=O)c2ccccc2)nc1N,78*,1,4,81*,12,56*,14,23,28,26,31
CC(=O)[C@@H]1[C@@H](C(=O)c2ccccc2)[C@]2(C(=O)Nc3ccccc32)[C@H]2C=Cc3cc(F)ccc3N12,7,-3,-1,15,-36,-5,·,·,·,·,·
COc1ccc(N=CC2=C(O)c3ccccc3C2=O)c(OC)c1,99*,51*,33*,90*,50*,95*,53*,96*,102*,88*,3
Cc1cc(C(=O)COc2cccnc2[N+](=O)[O-])c(C)n1Cc1cccs1,5,-4,8,18,3,2,·,·,·,·,·
CC1=NN(c2ccccc2)C(=O)/C1=C/N(C)C,9,9,1,4,20,-4,·,·,·,·,·
O=C(CCCc1ccccc1)c1ccccc1,60*,7,13,80*,11,59*,-6,46,86*,40,11
COc1ccc(NC(=O)c2cc([N+](=O)[O-])ccc2O)cc1,100*,72*,81*,100*,29,96*,-25,101*,104*,100*,100*
NC(=O)c1cccnc1Sc1ccc(Cl)cc1,-2,4,1,-9,6,5,·,·,·,·,·
Cc1nc(SCC(N)=O)[nH]c(=O)c1Cc1ccc(OC(C)C)cc1,0,-2,5,64*,13,-5,12,6,12,7,2
Cc1ccc(NC(=O)c2cnn(-c3ccccc3)c2C)cc1,67*,13,11,66*,13,46,67*,64*,89*,70*,20
Cn1c(=O)c2c(SCc3ccccc3)nc(C3CC3)nc2n(C)c1=O,68*,-17,2,50,18,10,7,22,25,30,3
CSc1nc2nc(-c3ccccc3)cc(=O)n2[nH]1,9,14,-1,53*,19,11,27,22,64*,75*,50*
COc1ccc(OC)c2nc(-c3ccc4c(c3)OCO4)ccc12,0,-1,-1,9,-291,-8,·,·,·,·,·
O=C(O)c1ccc(Nc2ccc([N+](=O)[O-])c3nonc23)cc1,68*,-9,3,85*,32,81*,89*,85*,97*,72*,82*
CN(C)CCNC(=O)C1(C)Cc2c(-c3cccc(C(F)(F)F)c3)ccnc2O1 (stereo unspecified),·,·,·,·,25,·,·,·,·,·,·
CC1=C(C(=O)N(C)C)C(c2ccc(C)s2)NC(=S)N1 (stereo unspecified),-1,-4,1,-14,24,-5,·,·,·,·,·
Cc1ccc(N(C)C(=O)c2cc(S(=O)(=O)N3CCc4ccccc43)cn2C)cc1,-13,10,3,-14,3,-10,·,·,·,·,·
Cc1ccc2nc(-c3ccc(N4C(=N)SC5CS(=O)(=O)CC54)cc3)sc2c1 (stereo unspecified),13,-8,1,7,-462,5,·,·,·,·,·
O=C(N/C(=C\c1ccccc1)C(=O)N1CCOCC1)c1cccc(Br)c1,-4,0,13,-9,3,-1,·,·,·,·,·
COc1ccc(-c2nnc(SCc3ccccc3F)o2)cc1,67*,4,5,69*,15,53*,68*,70*,89*,49,51*
C=C1CCCC2OC(CC3=CC4/C(C)=C/CC(C)CC(/C=C(\C)C(O)C5CC(O)C(O)C(CCC(O)/C=C/C(C)=C/CCC6=NCCC(C3)C64C)O5)OC(=O)CC3OC(C(O)C1)C(O)C3O)CC(O)C2O (stereo unspecified),·,·,·,·,7,·,·,·,·,·,·
C/C(=N\Nc1ccc(Cl)c(C(=O)O)c1)c1ccc2c(c1)OCO2,3,-3,9,-2,-12,-2,·,·,·,·,·
SMILES,SENP7 block,Platelet DG rel,HSP90 inh,SENP6 block,SENP8 block-1,SENP8 block-2,SENP8 confirm,SENP6 confirm,SENP7 confirm,Casp3 select,Luc interf
COc1ccc(NC(=O)N(C)C[C@H]2Oc3c(NC(=O)C4CC4)cccc3C(=O)N([C@H](C)CO)C[C@@H]2C)cc1,6,·,·,11,9,7,·,·,·,·,·
CN(C)CCN1CCN(C2CN(CCc3ccccc3)S(=O)(=O)C2)CC1 (stereo unspecified),·,·,·,·,12,·,·,·,·,·,·
O=C1NC(c2cccc3ccccc23)Nc2ccccc21 (stereo unspecified),·,·,·,·,-470,·,·,·,·,·,·
N#Cc1ccc(C(=O)Nc2ccc3ccccc3c2)cc1,72*,11,-3,29,-8,22,32,37,81*,59*,5
CCN1CCC(N2CCN(c3ccc(Cl)cc3)CC2)CC1,2,-15,3,78*,·,1,-12,-10,-9,5,0
COc1cc(/C=C2/C(=O)N(c3cccc(Br)c3)N=C2C)cc(OC)c1O,54*,10,-2,-14,61*,2,8,16,7,4,6
Cc1ccc(-c2cc(C(F)(F)F)c(C#N)c(=O)[nH]2)cc1,21,25,-2,76*,-438,68*,65*,66*,57*,61*,49
NNc1nc(-c2ccccc2)nc2sc3c(c12)CCCC3,80*,-3,8,79*,-150,66*,-7,12,20,16,16
COc1ccc2c(c1)CCc1sc(NC(=O)c3ccco3)nc1-2,5,21,-3,-6,-318,4,·,·,·,·,·
COc1ccc(C(=O)CC(=O)c2ccccc2)cc1,74*,2,·,77*,-12,67*,70*,70*,92*,55*,59*
Nc1c(-c2ccc(Cl)cc2)nnn1-c1ccccc1,47,9,1,51*,20,19,35,30,65*,50*,2
Nc1ccc2nn(-c3ccc(F)cc3)nc2c1,57*,12,8,88*,-435,84*,61*,76*,94*,72*,23
O=C(COc1ccccc1Cl)Nc1ccc(Cl)cn1,48,1,-1,74*,4,38,24,61*,86*,60*,6
